Results taken from PubChem BioAssay AID2235 (The Scripps Research Institute Molecular Screening Center, 2010).
Among all 320,000 compounds or so, about 2,800 (0.88%) were called active. This is one part of a sample in which actives are shown more often than they occur. A number with no mark means an inactive call.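 How the source made its calls: active means inhibition above the mean inhibition of all tested compounds plus 3 SD, computed separately for each screening campaign (cut at about 15% in these data); inactive means the rest.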

Molecular target: Serine/threonine-protein phosphatase PP1-alpha catalytic subunit (Homo sapiens) (UniProt P62136)
Assay: PP1-alpha phosphatase inhibitors, primary screen, counter-screen for PP5 inhibitor project, biochemical, fluorescence, OMFP substrate, single point (AID 2235)
Settings: purified PP1alpha, at 6.7 µM, stronger effect = higher value

Sequence of Serine/threonine-protein phosphatase PP1-alpha catalytic subunit (Homo sapiens) (P62136 whole entry, looked up): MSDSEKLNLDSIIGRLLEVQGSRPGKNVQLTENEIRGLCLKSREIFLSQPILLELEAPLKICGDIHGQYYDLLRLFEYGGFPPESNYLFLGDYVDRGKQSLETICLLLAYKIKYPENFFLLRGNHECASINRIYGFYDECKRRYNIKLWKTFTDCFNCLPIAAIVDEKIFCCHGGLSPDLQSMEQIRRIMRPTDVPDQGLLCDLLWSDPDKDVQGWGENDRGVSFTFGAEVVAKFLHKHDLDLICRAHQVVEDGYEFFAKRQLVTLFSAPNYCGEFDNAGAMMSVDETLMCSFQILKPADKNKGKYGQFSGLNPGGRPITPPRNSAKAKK

For `COc1ccc(/C=C2\SC(=S)N(CCCC(=O)NC3CCCC3)C2=O)cc1OC`, which inhibition is on record?
The inhibition was 3.46%.

For `Cc1ccc(Nc2nc(CSc3nnnn3-c3ccccc3)cc(=O)[nH]2)cc1`, which inhibition is on record?
The inhibition was 37.6% (active).

For `O=C(COC(=O)c1ccccc1SCC(=O)N1CCCC1)Nc1ccccc1OC(F)F`, which inhibition is on record?
The inhibition was -0.81%.

For `CCOc1cc(NC(=S)NCCCOC)c(OCC)cc1NC(=O)c1ccco1`, which inhibition is on record?
The inhibition was -3.32%.

With `Clc1ccc2c(c1)C1=C(C(c3ccncc3)O2)C(c2ccc(Br)cc2)n2ncnc2N1` (stereo not drawn) as the compound, how does the inhibition read?
The inhibition was 20.3% (active).

For `CC(C)n1ncc2c(C(=O)NCc3ccccc3CN(C)C)cc(C3CC3)nc21`, which inhibition is on record?
Its inhibition is 3.23%.

For `COc1ccc(NC(=O)C2C3CCC(O3)C2C(=O)O)cc1OC` (stereo not drawn), which inhibition is on record?
Its inhibition is 71.5% (active).

Which inhibition does the source give for `C/C(=N/NC(=O)CCc1ccccc1)c1ccco1` here?
Its inhibition is -1.45%.

For `Nc1ncnc(Nc2cccc(Cl)c2Cl)n1`, which inhibition is on record?
Its inhibition is -0.33%.

Which inhibition does the source give for `CCCCN(C)CCCNC(=O)c1cc(-c2cccs2)nc2ccccc12` here?
The inhibition was 1.01%.

With `Cc1ccccc1-n1c(SCC(=O)Nc2cccc3ccccc23)nc(O)cc1=O` as the compound, how does the inhibition read?
The inhibition was 15.6% (active).

How did the inhibition turn out when `Cc1nn(-c2ccccc2)c2[nH]c(C(F)(F)F)cc(=O)c12` was run?
The inhibition was 2.68%.

`CCCCCCCC(=O)NC(Nc1ccccc1OC)C(Cl)(Cl)Cl` (stereo not drawn) was tested. Which inhibition did it give?
Its inhibition is 4.91%.

With `CCOc1ccc(CNC(=O)C2CCCN(c3nnc(C)c4c(C)n(-c5ccccc5)nc34)C2)cc1` (stereo not drawn) as the compound, how does the inhibition read?
The inhibition was 1.12%.

With `CSc1ccc(/C=N\NC(=O)COc2ccc(Cl)cc2Br)cc1` as the compound, how does the inhibition read?
Its inhibition is 45.6% (active).

Which inhibition does the source give for `CSCc1nnc(NC(=O)c2ccc(S(=O)(=O)N3CCCCC3C)cc2)o1` (stereo not drawn) here?
The inhibition was 16.8% (active).

How did the inhibition turn out when `COc1ccc(C2=NS(=O)(=O)N(C)C(C(=O)NC(C)c3ccccc3)=C2)cc1` (stereo not drawn) was run?
The inhibition was -1.27%.

With `COc1ccc(-c2cc(C(F)(F)F)n3nc(C(=O)N4CCOCC4)c(Cl)c3n2)cc1` as the compound, how does the inhibition read?
Its inhibition is -1.63%.

`Cc1nn(C)cc1CNC(=O)Nc1ccc(Cl)cc1` was tested. Which inhibition did it give?
Its inhibition is -6.68%.

How did the inhibition turn out when `O=C(CN1CCN(c2ccc(F)cc2)CC1)Nc1ccccc1` was run?
Its inhibition is 2.42%.

`CN(C(=O)CSc1nnc(-c2n[nH]c3ccccc23)o1)c1ccccc1` was tested. Which inhibition did it give?
Its inhibition is -3.45%.

With `CCC(=C/c1sc2ccc3ccccc3c2[n+]1C)/C=C1\Sc2ccc3ccccc3c2N1C` as the compound, how does the inhibition read?
The inhibition was 79.3% (active).

`COc1ccc2nc(NC(=O)c3ccc(Br)s3)sc2c1` was tested. Which inhibition did it give?
The inhibition was 3.31%.

For `C#CCCCc1nc2ccccc2c(=O)n1N`, which inhibition is on record?
Its inhibition is -2.85%.

With `CCOc1ccc(NC(=O)c2ccc(NC(=O)COC(=O)c3ccc(NC(=O)CC#N)cc3)cc2)cc1` as the compound, how does the inhibition read?
The inhibition was 75.8% (active).

With `C=CCNC(=O)CC12CC3CC(C1)CC(CC(=O)NCC=C)(C3)C2` as the compound, how does the inhibition read?
Its inhibition is -3.18%.

With `OCCNc1nc(Nc2ccc(Cl)c(Cl)c2)nc2ccccc12` as the compound, how does the inhibition read?
The inhibition was 23.4% (active).

Which inhibition does the source give for `Cc1ccc(O)c(CNc2nc3ccccc3n2C)c1` here?
Its inhibition is -1.3%.

How did the inhibition turn out when `Cc1ccnc(NC(=O)c2ccc(Cl)c([N+](=O)[O-])c2)c1` was run?
The inhibition was -0.42%.

For `C=CCSc1nnc(N2C(=O)C(O)=C(C(=O)c3ccco3)C2c2ccc(F)cc2)s1` (stereo not drawn), which inhibition is on record?
Its inhibition is 10.6%.

With `Cc1ccc2nc(N3CCN(C(=O)c4ccco4)CC3)sc2c1` as the compound, how does the inhibition read?
The inhibition was -4.18%.

How did the inhibition turn out when `N#CC1=C(N)Oc2c(ccc3cccnc23)C1c1ccncc1` (stereo not drawn) was run?
The inhibition was -1.75%.

Which inhibition does the source give for `Cc1ccc(-c2cnc(NC(=O)CCC(=O)N(C)Cc3ccccc3)n2C)cc1` here?
Its inhibition is -3.93%.

With `COC(=O)C1=NNC2(c3ccc(C)cc3)C(=O)N(c3cccc(C)c3C)C(=O)C12` (stereo not drawn) as the compound, how does the inhibition read?
The inhibition was 2.4%.

With `O=C(NC(Cc1c[nH]c2ccccc12)C(=O)O)/C(=C/c1ccco1)NC(=O)c1ccccc1` (stereo not drawn) as the compound, how does the inhibition read?
The inhibition was -3.53%.

`CCOC(=O)Cc1cc(=O)[nH]c(=O)[nH]1` was tested. Which inhibition did it give?
The inhibition was -3.59%.

How did the inhibition turn out when `CCn1cc(CN2CCCC(CNS(=O)(=O)Cc3ccccc3)C2)cn1` (stereo not drawn) was run?
Its inhibition is 0.72%.

For `CSC1=NCCN1C(=O)Cc1cccc2ccccc12`, which inhibition is on record?
The inhibition was -1.43%.

Which inhibition does the source give for `N=c1c2c3c(sc2nc2n1CCCCC2)CCCC3` here?
The inhibition was -1.9%.

With `CCCN1CCN(C(=O)CCCNC(=O)c2ccc(Cl)cc2)CC1` as the compound, how does the inhibition read?
The inhibition was -3.09%.

How did the inhibition turn out when `OCCC1CN(Cc2ccc(Oc3ncccn3)cc2)CCN1CCc1ccccc1` (stereo not drawn) was run?
The inhibition was -2.28%.

Which inhibition does the source give for `Cc1ccc2nc(SCC(=O)Nc3cccc4ccccc34)nc(=O)n2c1` here?
Its inhibition is -4.71%.

`CN(C(=O)COC(=O)c1cc(-c2ccco2)nc2ccccc12)C1CCS(=O)(=O)C1` (stereo not drawn) was tested. Which inhibition did it give?
Its inhibition is 41.1% (active).

With `O=C(/C=C/c1cccc([N+](=O)[O-])c1)N1CCN(Cc2ccccc2)CC1` as the compound, how does the inhibition read?
The inhibition was 1.31%.

`Cc1ccc(Cn2nnc3c(=O)[nH]c(C4CCN(S(=O)(=O)/C=C/c5ccccc5)CC4)nc32)cc1` was tested. Which inhibition did it give?
The inhibition was 20.9% (active).

`Cc1ccc(NC(=O)N2CCC(c3nc4c(nnn4Cc4c(F)cccc4Cl)c(=O)[nH]3)CC2)cc1` was tested. Which inhibition did it give?
The inhibition was 4.5%.

For `CC(=O)Nc1ccc(C(=O)Nc2nc(-c3cc(C)n(Cc4ccccc4)c3C)cs2)cc1`, which inhibition is on record?
Its inhibition is 3.86%.

`O=C(CSc1ccccc1F)NC1CCS(=O)(=O)C1` (stereo not drawn) was tested. Which inhibition did it give?
The inhibition was -3.59%.

For `O=C(c1ccco1)N1CCN(C(=S)Nc2cc(F)cc(F)c2)CC1`, which inhibition is on record?
Its inhibition is -1.12%.

With `CCOc1ccc(-n2c(SCC(=O)Nc3ccc(OC)cc3)nc3sc4c(c3c2=O)CCN(C)C4)cc1` as the compound, how does the inhibition read?
The inhibition was 11.8%.

With `C#CCOCCOCCOCCNc1nc(N2CCN(C(=O)[C@H](C(C)C)n3cc(CCO)nn3)CC2)nc(N2CCN(C(=O)[C@H]([C@@H](C)CC)n3cc(CCCN=C(N)N)nn3)CC2)n1` as the compound, how does the inhibition read?
Its inhibition is 0.22%.

With `CC(Oc1ccc2ccccc2c1)C(=O)NNC(=S)NC(=O)c1ccco1` (stereo not drawn) as the compound, how does the inhibition read?
The inhibition was 0.47%.

`OCCN(Cc1ccccc1)Cc1ccc(Cl)cc1` was tested. Which inhibition did it give?
Its inhibition is 5.28%.

For `CC(C)c1ccc(N(C(=O)c2ccco2)C(C(=O)NC2CCCC2)c2cccnc2)cc1` (stereo not drawn), which inhibition is on record?
Its inhibition is 4.81%.

Which inhibition does the source give for `Cn1cnc(C(F)(F)F)c1-c1ccc([N+](=O)[O-])cc1` here?
Its inhibition is -0.23%.

How did the inhibition turn out when `Cc1cc(S(=O)(=O)NCC(C)C)ccc1OCC(=O)NC1CC1` was run?
The inhibition was -3.62%.

`CC(=O)c1ccc(N2CCN(S(=O)(=O)c3c(C)[nH]c(=O)[nH]c3=O)CC2)cc1` was tested. Which inhibition did it give?
Its inhibition is -4.3%.

`CCCCCCCC[n+]1cccc(C(=O)N2c3c(nc(N)[nH]c3=O)NC(C)C2C)c1` (stereo not drawn) was tested. Which inhibition did it give?
The inhibition was -2.25%.

For `Cc1cc(Nc2ccc(Br)cc2F)n2ncnc2n1`, which inhibition is on record?
The inhibition was -2.4%.

`CC1CCCN(S(=O)(=O)c2ccc(C(=O)Nc3nnc(-c4ccncc4)o3)cc2)C1` (stereo not drawn) was tested. Which inhibition did it give?
Its inhibition is 7.97%.

How did the inhibition turn out when `Cc1cc(NC(=O)CSCc2nc(-c3cccc(Cl)c3)oc2C)no1` was run?
Its inhibition is 0.91%.

How did the inhibition turn out when `CC(C)OC(=O)c1cc(NC(=O)C2C3CCC(O3)C2C(=O)O)cc(C(=O)OC(C)C)c1` (stereo not drawn) was run?
Its inhibition is 48.8% (active).

How did the inhibition turn out when `CS(=O)(=O)N(CC(=O)N1CCN(c2cccc(Cl)c2)CC1)c1ccccc1` was run?
Its inhibition is -1.41%.

How did the inhibition turn out when `Cc1cccc2cc(CN(C(=O)c3cccs3)c3ccccc3)c(=O)[nH]c12` was run?
Its inhibition is 1.24%.

Which inhibition does the source give for `O=C(c1cn(-c2ccccc2)nc1-c1cccnc1)N1CCN(S(=O)(=O)c2ccccc2F)CC1` here?
Its inhibition is -1.36%.

`CCCN(CC(=O)Nc1ccc(OC)c(OC)c1)CC(=O)Nc1ccc(F)c(F)c1F` was tested. Which inhibition did it give?
The inhibition was -0.52%.

`O=C(Nc1cccc(F)c1)c1cc(-c2ccco2)nc2ccccc12` was tested. Which inhibition did it give?
The inhibition was 17% (active).

For `Nc1ccc2nc3c(=O)[nH]c(=S)[nH]c3nc2c1`, which inhibition is on record?
Its inhibition is 41.9% (active).

For `COc1ccc(/C=N/NC(=O)Nc2ccc3nsnc3c2)c(OC)c1`, which inhibition is on record?
The inhibition was 15.8% (active).

Which inhibition does the source give for `COCCCNC(=O)C1CC(=O)N(CCc2ccccc2)C1` (stereo not drawn) here?
Its inhibition is 0.11%.

`CCOC(=O)N1CCN(C(=O)c2ccc3c(=O)n(CCc4ccc(OC)c(OC)c4)c(=O)[nH]c3c2)CC1` was tested. Which inhibition did it give?
The inhibition was 4.83%.

For `COc1ccc(C(C(=O)NC2CCCCC2)N(C(=O)Cc2c[nH]c3ccccc23)c2ccccc2)cc1OC` (stereo not drawn), which inhibition is on record?
Its inhibition is 2.63%.

For `COc1cc(C(C)=O)ccc1OC(C)C(=O)Nc1ccc(S(=O)(=O)N2CCCC2)cc1` (stereo not drawn), which inhibition is on record?
Its inhibition is -2.63%.

For `Cc1nn(C)c(Oc2ccc(Cl)cc2)c1C=O`, which inhibition is on record?
Its inhibition is -4.58%.

For `COc1ccc(NC(=S)SC)cc1OC`, which inhibition is on record?
Its inhibition is -7.31%.

With `COc1ccc(C2C(C(C)=O)=C(O)C(=O)N2CCc2c[nH]c3ccccc23)cc1` (stereo not drawn) as the compound, how does the inhibition read?
The inhibition was 18.3% (active).

For `c1ccc(-c2cc(-c3nnc4sc(-c5ccccn5)nn34)[nH]n2)cc1`, which inhibition is on record?
Its inhibition is 14%.

With `CC1CCCCN1C(=O)Cn1c(=O)oc2cc(S(=O)(=O)N3CCCCC3)ccc21` (stereo not drawn) as the compound, how does the inhibition read?
Its inhibition is 5.73%.
